# Assay outcomes as filed in PubChem.
# Only some compounds are listed: those with a hit (about 0.64% of all), similar ones and a draw of the others.
# MT1-MMP txn act = MT1-MMP promoter reporter activation – cell-based, luciferase luminescence, primary screen. HT1080 MT1-MMP promoter luciferase reporter, overnight; stronger effect = higher value. activation factor at 10 µM. 86,000 compounds, 0.16% hits;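 active = activation factor of at least 2 for MT1-MMP transcription at 10 µM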
# PTPN22 inh 2 = PTPN22 phosphatase inhibitors, primary screen, biochemical, DiFMUP fluorescence, 2 µM; Tyrosine-protein phosphatase non-receptor type 22 (Homo sapiens), Q9Y2R2; recombinant LYP catalytic domain; inhibition, % at 2 µM; 96,000 compounds, 0.21% hits; AID 640, 2007;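 active = inhibition at 2 µM at or above a set limit, the screen mean plus 3 SD, cut at about 24% in these data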;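 note: 0% = DMSO with enzyme and 100% = enzyme fully blocked by orthovanadate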
# E coli RNAP = E. coli RNAP inhibitors, biochemical. E. coli RNA polymerase, fluorescence transcription assay. inhibition, %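 (tested at 10 µM)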. 62,000 compounds, 0.2% hits; in the data active = inhibition above about 20%;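 note: 0% = enzyme without compound and 100% = no enzyme blank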
# LYP act = LYP phosphatase activators, primary screen, biochemical, DiFMUP fluorescence, 2 µM. activation, % at 2 µM. 96,000 compounds, 0.11% hits. recombinant LYP; 0 = plate median, 100 = signal doubled. AID 697, 2007;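 active = activation at 2 µM above a set limit, the mean plus 5 SD, cut at about 37% in these data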
# sEH inh = soluble epoxide hydrolase inhibitors, primary screen, biochemical, human sEH | Bifunctional epoxide hydrolase 2 (Homo sapiens), P34913 | recombinant human sEH enzymatic activity assay | inhibition, % at 2 µM | 91,000 compounds, 0.34% hits | AID 707, 2007; in the data active = inhibition above about 80%
# Target sequence (P34913 whole entry, looked up): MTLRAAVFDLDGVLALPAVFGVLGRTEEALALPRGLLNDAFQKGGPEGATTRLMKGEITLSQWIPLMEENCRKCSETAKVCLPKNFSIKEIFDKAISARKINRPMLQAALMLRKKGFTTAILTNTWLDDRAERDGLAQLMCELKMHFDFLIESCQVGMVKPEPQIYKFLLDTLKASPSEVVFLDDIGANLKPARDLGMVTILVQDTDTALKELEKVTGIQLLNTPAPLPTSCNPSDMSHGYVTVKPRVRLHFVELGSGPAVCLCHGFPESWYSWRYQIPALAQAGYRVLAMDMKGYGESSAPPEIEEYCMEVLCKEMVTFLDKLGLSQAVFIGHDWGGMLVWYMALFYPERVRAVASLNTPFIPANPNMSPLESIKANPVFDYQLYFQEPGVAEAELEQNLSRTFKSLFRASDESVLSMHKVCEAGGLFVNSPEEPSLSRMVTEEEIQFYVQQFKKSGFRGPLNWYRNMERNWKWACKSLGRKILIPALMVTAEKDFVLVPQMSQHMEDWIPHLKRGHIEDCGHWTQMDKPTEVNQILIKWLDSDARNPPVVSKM
# sEH act = soluble epoxide hydrolase activators, primary screen, biochemical, human sEH; 91,000 compounds, 0.04% hits; purified human sEH enzymatic activity, activator screen; activation, % at 2 µM; AID 717, 2007; in the data active = activation above about 37%
# Numbers without * were called inactive; · = not tested or not shown.
SMILES,MT1-MMP txn act,PTPN22 inh 2,E coli RNAP,LYP act,sEH inh,sEH act
Brc1ccc2nc(CSc3ncn[nH]3)cn2c1,1.3,83.4*,-4.5,-83.5,-5.1,5.2
O=C(CCCNS(=O)(=O)c1cccc2nsnc12)NCc1ccc(F)cc1,1.2,2.2,28.3*,-4.4,6.3,-8.5
CCC1S/C(=N/C(=O)NC2CCCCC2)NC1=O (configuration not stated),1.2,-2.2,·,-1.3,0.4,1.1
COC(=O)[C@@]1(Cc2ccc(OC)cc2)[C@H]2c3cc(C(=O)N4CCCC4)n(Cc4cc(F)cc5c4OCOC5)c3C[C@H]2CN1C(=O)c1ccccc1,1.2,·,·,·,·,·
COC(=O)c1sc(NC(=O)c2oc3ccccc3c2C)nc1C,2.3*,0.6,12.3,0.7,3.1,0.4
Cc1c(/C=C/C(=O)c2ccc(Cl)s2)cnn1C,2.4*,10.0,·,-9.5,8.7,-6.1
CCC1=C(OC(=O)N(CC)CC)N2C(=O)OC(=NCCc3c[nH]c4ccccc34)[C@]2(Cc2ccccc2)[C@H]2C1=CC[C@H]1C(=O)N(CC)C(=O)[C@H]12,1.1,·,·,·,·,·
Cc1cccn2cc(-c3ccccc3)nc12,0.8,-2.5,5.0,0.0,·,·
CN(C)c1ccc(Nc2nc(-c3cccnc3)cs2)cc1,2*,8.7,-11.5,-11.7,·,·
N#Cc1nc(COc2ccccc2Cl)oc1N1CCCCCC1,1.1,-4.3,6.9,1.8,-3.7,3.5
O=C(COC(=O)c1ccc(S(=O)(=O)Nc2ccccc2)cc1)NCc1ccco1,·,3.6,·,-5.0,10.4,-11.1
Cc1ccc(-c2nnc(CSc3nnc(COc4cccc5ccccc45)n3-c3ccccc3)o2)cc1,·,33.2*,·,-33.4,-1.4,-0.4
COc1ccc(-c2cc(-c3ccccc3O)[nH]n2)cc1OC,1.2,-4.8,·,2.2,-5.4,6.9
COc1ccc2c(c1)-c1ccccc1S(=O)(=O)N2C(C)=O,1.1,-1.8,28.7*,5.2,10.4,-8.5
COc1ccc(S(=O)(=O)N2C3CCC2CC(NC(=O)NC2CCCCC2)C3)cc1 (configuration not stated),1.2,-0.6,·,2.6,97.6*,-97.6
COC(=O)CNC(=O)[C@@]1(C)C=C[C@@H](Cc2ccccc2)N1C(=O)OC,0,·,·,·,·,·
COc1ccc(S(=O)(=O)N2CC3CCCN3c3ccc(C(F)(F)F)cc32)cc1 (configuration not stated),·,14.2,·,-10.7,-13.0,14.2
Clc1ccc(Cc2nc(-c3cccnc3)no2)cc1,·,-2.6,·,6.1,2.4,-0.2
COC(=O)c1ccc(-n2cncn2)c(F)c1,·,-1.8,·,6.0,-1.8,2.9
C#CCN(Cc1ccccc1)C(=O)/C=C/c1ccccc1,1.2,·,·,·,·,·
O=C(Nc1ccc2c(c1)OCCO2)NC12CC3CC(CC(C3)C1)C2,1.7,-10.7,2.2,5.2,97.3*,-97.3
Cc1noc(/C=C/N(C)C)c1S(=O)(=O)N1CCCC(C(=O)NCCC2=CCCCC2)C1 (configuration not stated),1.1,-0.6,4.4,-1.1,87.7*,-87.8
COc1ccc(NC(=O)Cn2nnc(-c3ccccc3NC(=O)C3CC3)n2)cc1,1.2,·,10.6,·,·,·
O=C(CSc1nnc(CNc2ccc(Cl)cc2)o1)Nc1nc2c(s1)CCCC2,1.2,·,23.1*,·,·,·
CC(c1ccccc1)N1CCn2c(nc3cc(NC(=O)NC4CCCCC4)ccc32)C1 (configuration not stated),1.2,6.6,·,-3.3,97.2*,-97.2
SMILES,MT1-MMP txn act,PTPN22 inh 2,E coli RNAP,LYP act,sEH inh,sEH act
Cc1ccc(NC(=O)CN2C(=O)S/C(=C\c3cccn3-c3cccc(C(=O)O)c3)C2=O)c(C)c1,·,49.6*,·,-48.3,1.2,-0.5
CSc1nc2ccccc2cc1/C=C(\C#N)c1cccc(Cl)c1,·,-7.8,·,3.5,-5.7,6.2
COc1ccc(-n2c(SCC(=O)Nc3nc(C)cs3)nnc2-c2ccoc2C)cc1,2.2*,0.8,·,-1.5,-2.4,5.5
Cc1cc(C(=O)N[C@@H](c2ccccc2)[C@]2(C)C[C@H]2[C@@H](C)C(=O)Nc2ccc3ccccc3c2)n(C)n1,1.3,·,·,·,·,·
Cc1nn(-c2ccccc2)c(Cl)c1/C=N/Nc1ccc(S(=O)(=O)Nc2ccccc2C(=O)O)cc1[N+](=O)[O-],1.1,24.3*,·,-22.3,-2.8,5.7
COc1ccc(S(=O)(=O)N2CC3CCCN3c3cc(C(F)(F)F)ccc32)cc1 (configuration not stated),·,25.0*,·,-21.8,-2.4,3.5
O=C(NC(C(=O)N/N=C/c1ccccc1)c1n[nH]c(=O)c2ccccc12)c1ccccc1 (configuration not stated),1.1,25.6*,·,-24.2,-1.3,-1.5
O=C(OCC#CCSc1nnc(-c2ccccc2)o1)c1ccco1,1.1,·,-3.5,·,·,·
COC(=O)C1(CC(C)C)C=CCN1C(=O)c1ccccc1 (configuration not stated),1,·,·,·,·,·
O=C(Cn1cnc2ccccc21)Nc1ccc(C(=O)O)cc1,·,32.6*,·,-35.3,7.0,-5.9
CCOC(=O)C1=C(c2ccccc2)OC(N)=C(C#N)C1C1CCCCC1 (configuration not stated),1.1,8.0,·,-5.5,1.7,-2.6
COc1ccc(/C=N/NC(=O)c2ccc(COc3ccccc3Cl)o2)cc1,·,3.9,·,0.2,84.0*,-83.5
COc1ccc(-c2cn3ccc4ccccc4c3n2)cc1,2.5*,-4.3,·,2.9,-1.2,1.1
COC(=O)[C@@H]1C[C@@]2(O)[C@@H](O)[C@@H](O)[C@@H](O)C[C@H]2N1C/C=C/c1ccccc1,1.1,·,·,·,·,·
O=C(NC(C(=O)N/N=C/c1c2ccccc2cc2ccccc12)c1n[nH]c(=O)c2ccccc12)c1ccccc1 (configuration not stated),1,19.8,·,-18.4,1.9,-4.6
Cc1ccccc1CSCCNC(=O)CCSc1ccccc1,·,8.4,·,-6.3,80.9*,-81.0
O=C1CSc2ccc(C(=O)NCCC3=CCCCC3)cc2N1,1.2,-9.9,·,14.6,82.4*,-82.6
O=C(NC12CC3CC(CC(C3)C1)C2)N1CCC(O)(c2ccc3c(c2)OCO3)CC1,1,0.3,8.0,-1.7,88.2*,-88.5
CC1=NN(c2cccc(C(=O)O)c2)C(=O)/C1=C\C=C\c1ccco1,1.9,6.8,·,-7.2,-18.9,18.9
COc1ccc(S(=O)(=O)N2CCC(C(=O)N3CCc4ccccc4C3)CC2)cc1Cl,1.2,-3.3,·,5.3,-16.3,16.4
CCOC(=O)c1ccc(NC(=O)CSc2nc(NC(=O)c3ccccc3)c3c(C)c(C)oc3n2)cc1,1.1,25.3*,·,-23.9,-8.8,5.8
CC1=C(C(=O)OCC(Br)(Br)Br)C(c2ccccc2)NC(=O)N1CCCC(=O)O (configuration not stated),1.3,·,·,·,·,·
O=C(c1ccc(F)cc1)N1CCCCC(Sc2nnnn2-c2ccccc2)C1=O (configuration not stated),1.2,0.2,·,-0.6,7.4,-4.5
Cn1c(C(=O)Nc2ccccc2)cc2sccc21,2.2*,-12.6,·,15.5,-5.0,4.4
